C2C12 statin = suppressors of statin myotoxicity in C2C12 myotubes, primary screen, cell-based, single point, plate reader. C2C12 myotubes + simvastatin, ATP luminescence, 48 h; scaled: DMSO 0, geranylgeraniol control 100. rescue of ATP level, % at 7.49 µM. 330,000 compounds, 0.78% hits;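 active means mean ATP rescue above about 67%, or every replicate alone reaching that limit, limit read from the data, passing the limit was not always enough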;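 further: myotubes were challenged with 10 µM simvastatin during compound exposure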
EWS-Fli block = EWS/Fli-driven NR0B1 reporter inhibitors, primary screen, A673 cells, NR0B1 luciferase, luminescence, MLPCN library; 350,000 compounds, 0.67% hits; viability-normalised; inhibition, % at 12.6 µM;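 active means mean inhibition of at least 50% after viability correction, with every replicate also passing that limit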;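 further: firefly luciferase signal divided by Alamar Blue viability fluorescence both relative to DMSO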
HIV Env fusion = inhibitors of HIV-1 Env-driven cell-cell fusion, primary screen, HeLa-JRFL effector, CEM21 target cells, luciferase; inhibition, % at 12.3 µM; 360,000 compounds, 1.1% hits;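 active means mean replicate inhibition score of at least 50 and every replicate individually at or above 50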
PAX8 reporter = inhibitors of PAX8-driven TPO luciferase reporter, primary screen, RMG-I cells, single concentration. 360,000 compounds, 1.2% hits. AID 652154, 2013. SteadyGlo, 24 h. inhibition, % at 12.6 µM;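 active means mean replicate inhibition at least 60% with every replicate also reaching 60%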;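 further: luciferase light reporting Pax8 driven TPO promoter activity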
INS-1E GSIS act = GLuc luminescence reporter in INS-1E cells, primary screen for activators of glucose-dependent secretion of insulin. INS-1E GLuc reporter insulin secretion, 2-3 h. activation, % at 16.6 µM. 370,000 compounds, 0.61% hits. AID 743287, 2014;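 active means lowest replicate activation of at least 40%, so every replicate reaches that level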
miR122 inh = miR-122 Renilla sensor signal increase in Huh7, primary screen, miR-122 inhibitor project, cell-based, single point, plate reader; 340,000 compounds, 0.3% hits; activation (reporter increase), % at 12.5 µM; Huh7 miR-122 Renilla luciferase sensor, 48 h; neutral wells = 0, positive control = 100; AID 602342, 2012;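 active means mean replicate activation score at least 90 and every replicate individually at or above 90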;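 further: higher luciferase means less miR-122 activity so hits act as miR-122 inhibitors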
A number is an active result; n = inactive; u = inconclusive; x = not tested or not shown; [ ] = another dose, or the depositor's remark. Compounds with a hit are over-represented: about 3.1% of the library has one in this group of screens.

SMILES | C2C12 statin | EWS-Fli block | HIV Env fusion | PAX8 reporter | INS-1E GSIS act | miR122 inh
CCCCOC(=O)CSC1=C(C#N)C(c2ccc3c(c2)OCO3)CC(=O)N1 (stereo not drawn) | 101.5 | x | x | x | n | n
Nc1c(N(CCC2=CCCCC2)C(=O)COc2ccc(F)cc2Cl)c(=O)[nH]c(=O)n1Cc1ccccc1 | n | 58.2 | x | n | n | n
COc1ccccc1S(=O)(=O)N(C)C[C@@H]1OCc2ccccc2-c2c(n(C)c3ccccc23)C(=O)N([C@@H](C)CO)C[C@H]1C | x | n | n | 69.2 | n | x
CCOC(=O)C1CCN(C(=O)COC(=O)c2nc3nc(C)cc(C)n3n2)CC1 | n | n | n | n | n | n
Cc1noc(C)c1CSc1nnnn1-c1ccc(Cl)cc1 | x | x | x | x | x | n
Cc1noc(C)c1NC(=O)Nc1ccc2c(c1)CC(=O)N([C@@H](C)CO)C[C@H](C)[C@H](CN(C)C)O2 | n | n | x | n | n | n
COc1cccc(C(=O)Nc2cc([N+](=O)[O-])ccc2N2CCN(C)CC2)c1 | n | n | x | x | n | 292.0
CC(C)N(Cc1nc(-c2ccccc2)no1)C(=O)CN(C)S(=O)(=O)c1ccc(Br)cc1 | n | x | 70 | x | x | x
CO[C@@H]1CN(C)C(=O)c2ccc(NC(=O)NC(C)C)cc2OC[C@H](C)N(Cc2ccccc2)C[C@H]1C | n | n | x | x | n | n
COc1ccc(N(C(=O)CCl)C(C(=O)NCCc2ccccc2)c2cccs2)cc1 (stereo not drawn) | n | n | x | 113.1 | 53.2 | n
COc1ccc([N+](=O)[O-])c(S(=O)(=O)c2ccc(Cl)cc2)n1 | x | n | n | 82.1 | 59.1 | x
C[C@H](CO)N1C[C@H](C)[C@@H](CN(C)Cc2ccc(-c3ccccc3)cc2)Oc2ccc(NC(=O)c3ccncc3)cc2CC1=O | 123.6 | n | n | n | n | n
c1cc(-c2noc(CC3CCCCC3)n2)ccn1 | 147.0 | x | x | x | x | n
Cc1cc(S(=O)(=O)NCC(c2ccccc2)c2ccccc2)ccc1-n1cnnn1 | n | x | u | x | n | 125
CN1C(=O)c2cc(NC(=O)Nc3cccc(Cl)c3)ccc2OC[C@@H]2O[C@@H](CC(=O)NCCc3ccncc3)CC[C@H]21 | n | n | x | 73.8 | n | n
COc1cccc(NC(=O)N[C@H]2C=C[C@@H](CC(=O)N3CCN(C)CC3)O[C@H]2CO)c1 | n | n | n | n | n | x
CC1=CC(=O)c2ccccc2C1=O | n | n | n | n | x | n
C/C(=N\NC(=O)CCC(=O)O)c1c(-c2ccccc2)c2cc(Br)ccc2[nH]c1=O | x | n | n | n | n | x
CCOC1=C2[C@@H](CN(S(=O)(=O)c3ccccc3C)[C@H]2c2ccc(Cl)cc2)[C@H]2C(=O)NC(=O)[C@H]2C1 | n | n | 79 | n | n | n
N#C/C(C(=O)N1CCCC1)=C1/N=C(N)c2ccccc21 | x | n | n | 108 | n | n
Nc1ncnc2c1nc(N1CCCCC1)n2[C@@H]1O[C@H](CO)[C@@H](O)[C@H]1O | 100.8 | n | n | n | n | n
C[C@@H]1CN([C@@H](C)CO)C(=O)Cc2cc(NC(=O)Nc3cccc4ccccc34)ccc2O[C@@H]1CN(C)C(=O)NC1CCCCC1 | n | n | n | n | n | 167[16.7 µM]
O=C(Nc1ccc2c(c1)OCCO2)c1cccc2nc3ccccc3nc12 | 74 | x | n | x | n | n
O=C(NC1CCCC1)C(c1ccc(F)cc1)N(Cc1ccccc1)C(=O)c1csnn1 (stereo not drawn) | n | n | n | n | n | n
CCC(C)[C@H](NC(=O)Nc1ccc(C(C)=O)cc1)C(=O)OC (stereo partly drawn) | 93 | x | x | x | x | n
SMILES | C2C12 statin | EWS-Fli block | HIV Env fusion | PAX8 reporter | INS-1E GSIS act | miR122 inh
CCN(CC)c1ccc(NC(=O)c2cc3ccccc3o2)c(C)c1 | 159.3 | x | x | x | n | n
O=C(NCC[C@@H]1CC[C@H](NS(=O)(=O)c2cccc(F)c2)[C@H](CO)O1)C1CCOCC1 | n | n | n | x | n | x
COc1ccc2[nH]c(C(=O)N(C)Cc3ccccc3)c(C)c2c1 | n | n | n | n | n | n
C[C@@H]1CN([C@@H](C)CO)C(=O)c2cccc(NS(=O)(=O)c3cccs3)c2O[C@H]1CN(C)C(=O)Nc1ccc(C(F)(F)F)cc1 | n | n | x | x | n | n
CCC(C)N(C(=O)CSc1nnc(-c2ccco2)n1C)C1CCS(=O)(=O)C1 (stereo not drawn) | x | n | n | n | n | x
COc1cccc(C2(c3cccc(OC)c3)CC2C(=O)Nc2ccc(F)cc2)c1 (stereo not drawn) | x | n | n | n | n | 108
C/C=C/c1cnc2c(c1)C(=O)N([C@@H](C)CO)C[C@@H](C)[C@H](CN(C)Cc1ccc(F)cc1)O2 | n | n | n | n | n | n
Cc1ccc(Cn2c3ccccc3c3cn[nH]c(=O)c32)cc1 | n | n | n | n | n | n
C[C@@H]1CCCCO[C@H](CN(C)Cc2ccc(C(=O)O)cc2)[C@H](C)CN([C@H](C)CO)C(=O)c2cc(NC(=O)Nc3ccc(C(F)(F)F)cc3)ccc2O1 | x | n | n | n | n | n
COCC(=O)N(C)C[C@H]1Oc2ncc(C#CC(C)(C)O)cc2C(=O)N([C@@H](C)CO)C[C@H]1C | n | n | x | n | n | n
C[C@@H]1CN([C@@H](C)CO)C(=O)c2cc(NC(=O)C3CCCCC3)ccc2O[C@@H](C)CCCCO[C@H]1CN(C)Cc1ccccc1 | x | n | n | n | n | n
COc1cc(OC)c2c(-c3cccc(-c4ccc(C#N)cc4)c3)cc(=O)oc2c1 | n | 56 | n | n | n | n
O=C(C[n+]1cc(-c2ccccc2)n2c1CCC2)c1cccs1 | n | n | n | n | n | n
COc1ccc(CN2CCN(CCCc3ccccc3)CC2)c(OC)c1 | x | n | n | n | n | x
Cn1nc(-c2ccccn2)nc2c(=O)n(C)c(=O)nc1-2 | x | n | 68 | 105 | n | n
N#CC1=C(N)OC2=C(C(=O)CC(c3ccccc3)C2)C1c1ccoc1 (stereo not drawn) | x | x | x | n | n | x
COc1ccc(CCN2C(=O)C3C(C2=O)C2C=CC3C23CC3)cc1OC (stereo not drawn) | 118.4 | n | n | n | n | n
CC(C)Oc1ccc(C(=O)Nc2nc3ccccc3[nH]2)cc1 | n | 81.4 | 57.3 | 68.3 | n | n
O=C(NC1CCCc2ccccc21)c1ccc2c(c1)OCO2 (stereo not drawn) | n | n | n | n | n | n
Cc1noc(C)c1S(=O)(=O)N(C)C[C@@H]1OCCCC[C@H](C)Oc2ccc(NC(=O)CCCN(C)C)cc2C(=O)N([C@H](C)CO)C[C@@H]1C | x | n | n | n | n | n
C[C@H](CO)N1C[C@H](C)[C@@H](CN(C)Cc2ccc(C(F)(F)F)cc2)Oc2c(NC(=O)c3cnccn3)cccc2C1=O | n | n | n | n | n | 114[16.7 µM]
CN(C(=O)COC(=O)C1CCN(S(=O)(=O)c2c(Cl)cccc2Cl)CC1)C1CCS(=O)(=O)C1 (stereo not drawn) | n | n | n | 112.7 | n | n
